{
  "source": "ChEMBL document CHEMBL3433997",
  "about": "“St. Jude Leishmania screening dataset” (2016)",
  "assay_type_in_all_cases": "functional",
  "key": {"[1]": {"molecular_target": "Solute carrier family 2, facilitated glucose transporter member 1 (Homo sapiens) (UniProt P11166)", "sequence (P11166 whole entry)": "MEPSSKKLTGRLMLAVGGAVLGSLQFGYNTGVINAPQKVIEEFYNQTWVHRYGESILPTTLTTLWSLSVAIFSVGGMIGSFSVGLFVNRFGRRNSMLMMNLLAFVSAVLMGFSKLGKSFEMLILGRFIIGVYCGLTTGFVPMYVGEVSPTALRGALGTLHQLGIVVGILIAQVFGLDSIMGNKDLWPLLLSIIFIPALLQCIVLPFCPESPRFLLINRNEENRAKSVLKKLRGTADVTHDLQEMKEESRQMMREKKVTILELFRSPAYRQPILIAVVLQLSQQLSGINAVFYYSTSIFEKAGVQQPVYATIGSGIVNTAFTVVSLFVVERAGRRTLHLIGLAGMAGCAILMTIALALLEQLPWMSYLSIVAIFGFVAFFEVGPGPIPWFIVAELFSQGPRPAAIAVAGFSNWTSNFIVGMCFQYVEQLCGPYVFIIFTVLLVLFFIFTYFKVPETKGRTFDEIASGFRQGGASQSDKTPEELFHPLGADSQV", "test": "ST_JUDE_LEISH: Cytotoxicity at 2uM final concentration against transgenic Leishmania Mexicana promastigotes LmGLUT1 that are glucose transport deficient and complemented with the human glucose transporter GLUT1. Activity is measured by DNA content using SYBR green in vitro"}, "[2]": {"molecular_target": "Hexose transporter 1 (Plasmodium falciparum) (UniProt O97467)", "test": "ST_JUDE_LEISH: Cytotoxicity at 2uM final concentration against transgenic Leishmania Mexicana promastigotes LmPfHT that are glucose transport deficient and complemented with the Plasmodium falciparum hexose transporter. Activity is measured by DNA content using SYBR green in vitro"}, "[3]": {"molecular_target": "Glucose transporter (Leishmania mexicana) (UniProt O61059)", "test": "ST_JUDE_LEISH: Cytotoxicity at 2uM final concentration against transgenic Leishmania Mexicana promastigotes LmGT2 that are glucose transport deficient and complemented with the L. Mexicana glucose transporter 2. Activity is measured by DNA content using SYBR green in vitro"}},
  "data": [
    {"smiles": "c1ccc(-c2ccc(CNCc3ccc(-c4cccc(-c5nc6ccccc6[nH]5)c4)cc3)s2)nc1", "values": [
      {"measurement": "inhibition", "setting": "[1]", "result": 1.04, "unit": "%"},
      {"measurement": "inhibition", "setting": "[2]", "result": 2.78, "unit": "%"},
      {"measurement": "inhibition", "setting": "[3]", "result": 0.61, "unit": "%"}
    ]},
    {"smiles": "COc1ccc(-c2csc3nc(C)nc(Cl)c23)cc1OC", "values": [
      {"measurement": "inhibition", "setting": "[1]", "result": -0.82, "unit": "%"},
      {"measurement": "inhibition", "setting": "[2]", "result": 0.48, "unit": "%"},
      {"measurement": "inhibition", "setting": "[3]", "result": 0.63, "unit": "%"}
    ]},
    {"smiles": "CCCCNc1c(CC)c(C)c(C#N)c2nc3ccccc3n12", "values": [
      {"measurement": "inhibition", "setting": "[1]", "result": 29.1, "unit": "%"},
      {"measurement": "inhibition", "setting": "[2]", "result": 51.4, "unit": "%"},
      {"measurement": "inhibition", "setting": "[3]", "result": 21.8, "unit": "%"}
    ]},
    {"smiles": "CCCCCc1cc(O)c2c(c1)OC(C)(C)C=C2C1=CCN(Cc2ccsc2)CC1", "values": [
      {"measurement": "inhibition", "setting": "[1]", "result": 2.33, "unit": "%"},
      {"measurement": "inhibition", "setting": "[2]", "result": 2.79, "unit": "%"},
      {"measurement": "inhibition", "setting": "[3]", "result": 2.52, "unit": "%"}
    ]},
    {"smiles": "O=C(/C=C/c1ccc(CNCCN2CCOCC2)cc1)NCCc1ccccc1", "values": [
      {"measurement": "inhibition", "setting": "[1]", "result": 0.21, "unit": "%"},
      {"measurement": "inhibition", "setting": "[2]", "result": -1, "unit": "%"},
      {"measurement": "inhibition", "setting": "[3]", "result": 0.2, "unit": "%"}
    ]},
    {"smiles": "CCN(CC)CC(O)CNc1c2ccc([N+](=O)[O-])cc2nc2cc(OC)c(OC)cc12", "note": "(stereo unspecified)", "values": [
      {"measurement": "inhibition", "setting": "[1]", "result": 69, "unit": "%"},
      {"measurement": "inhibition", "setting": "[2]", "result": 71.7, "unit": "%"},
      {"measurement": "inhibition", "setting": "[3]", "result": 42, "unit": "%"}
    ]},
    {"smiles": "Cc1ccc(-n2c(Sc3ncnc4sccc34)nnc2N2CCCC2)cc1", "values": [
      {"measurement": "inhibition", "setting": "[1]", "result": 2.72, "unit": "%"},
      {"measurement": "inhibition", "setting": "[2]", "result": 2.48, "unit": "%"},
      {"measurement": "inhibition", "setting": "[3]", "result": 1.41, "unit": "%"}
    ]},
    {"smiles": "O=[N+]([O-])c1cccc(CNCC2CCN(Cc3ccc(-c4ccccc4)cc3)CC2)c1", "values": [
      {"measurement": "inhibition", "setting": "[1]", "result": 3.06, "unit": "%"},
      {"measurement": "inhibition", "setting": "[2]", "result": 2.39, "unit": "%"},
      {"measurement": "inhibition", "setting": "[3]", "result": 0.56, "unit": "%"}
    ]},
    {"smiles": "N#Cc1ccc(-c2ccc(C(=O)NCCCCN3CCC(c4ccncc4)CC3)cc2)cc1", "values": [
      {"measurement": "inhibition", "setting": "[1]", "result": 1.06, "unit": "%"},
      {"measurement": "inhibition", "setting": "[2]", "result": 1.16, "unit": "%"},
      {"measurement": "inhibition", "setting": "[3]", "result": 2.75, "unit": "%"}
    ]},
    {"smiles": "O=C(/C=C/c1ccc(Cl)c(Cl)c1)NCCCCCN1CCC(CCNC(=O)Cc2ccc(Cl)cc2)CC1", "values": [
      {"measurement": "inhibition", "setting": "[1]", "result": 1.7, "unit": "%"},
      {"measurement": "inhibition", "setting": "[2]", "result": 0.82, "unit": "%"},
      {"measurement": "inhibition", "setting": "[3]", "result": 4.06, "unit": "%"}
    ]},
    {"smiles": "CC(=O)Nc1ncc(C(=O)Nc2cccc(-c3ccc(-c4nc5cc(C(F)(F)F)ccc5[nH]4)s3)c2)s1", "values": [
      {"measurement": "inhibition", "setting": "[1]", "result": 3.37, "unit": "%"},
      {"measurement": "inhibition", "setting": "[2]", "result": 4.16, "unit": "%"},
      {"measurement": "inhibition", "setting": "[3]", "result": 3.18, "unit": "%"}
    ]},
    {"smiles": "Cc1ccc(NC(=O)Nc2ccccc2F)cc1-c1ccc(C(=O)Nc2ccncc2)cc1", "values": [
      {"measurement": "inhibition", "setting": "[1]", "result": 1.42, "unit": "%"},
      {"measurement": "inhibition", "setting": "[2]", "result": 1.06, "unit": "%"},
      {"measurement": "inhibition", "setting": "[3]", "result": 0.59, "unit": "%"}
    ]}
  ]
}
